# In the library only some 19% were active in any assay of this set; here they are far more common.
# HT1080 IDH1KD tx – kills HT-1080 cells with IDH1 knockdown | HT-1080 IDH1 knockdown viability, ATP luminescence, 48 h | Potency, µM (doses to about 46.1 µM), without a hit: at the highest dose activity, negative = toxicity, hits mostly cytotoxic | 2% of 360,000 active;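 note: potency is the fitted concentration of half-maximal effect; 0% = DMSO wells and -100% = cell-free medium wells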
#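 Viability of IDH1-knockdown HT-1080 fibrosarcoma cells was assessed by CellTiter-Glo after 48 h at 37 °C with titrated compound; concentration-effect curves were classified by fit quality and response size.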
# TDP1 cell noCPT – qHTS for Inhibitors of human tyrosyl-DNA phosphodiesterase 1 (TDP1): qHTS in cells in absence of CPT | Potency, µM (series often up to 46.2 µM), for the others: at the top dose activity change, negative = growth inhibition, actives largely listed as inhibitors | 15% of 420,000 active | DT40 Tdp1-/- hTDP1 cells, no CPT, ATP luminescence, 48 h; note: potency is the fitted concentration of half-maximal effect; nearly all actives have a fitted effect of over 55% in size
#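 A cellular qHTS used chicken DT40 cells lacking endogenous Tdp1 but carrying stably transfected human TDP1. Compounds were applied without camptothecin, and cell growth kinetics were judged by ATP-dependent luminescence after ≥48 hr.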
# HT1080NT lethal – kills 2HG-producing HT-1080-NT fibrosarcoma cells; 1.6% of 360,000 active; HT-1080-NT fibrosarcoma viability, CellTiter-Glo ATP luminescence, 48 h; Potency, µM (highest dose often 46.1 µM), inactives show top-dose activity, negative = less viability, actives largely listed as cytotoxic;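 note: NT is the 2HG producing partner of a matched IDH1 knockdown line; potency is the fitted concentration of half-maximal effect; 0% = DMSO-treated cells and -100% = media-only wells without cells; nearly all actives have a fitted effect of over 55% in size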
#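 Toxicity toward the 2HG-producing NT line was scored as %Activity, normalised to DMSO and no-cell wells, from CellTiter-Glo luminescence after 48 hours' treatment.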
# ELG1 DNA repair – ELG1-dependent DNA repair inhibition; Potency, µM (highest dose often 46.1 µM), for inactives: top-dose activity change, negative = inhibition, hits mostly inhibitors; AID 504467; HEK293T ELG1-luciferase reporter, luminescence, 16 h; DNA damage induced by 5-fluorouridine; 2.3% of 330,000 active; note: potency is the fitted concentration of half-maximal effect; nearly all actives have a fitted effect of over 55% in size
#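 Luminescence from the luciferase reporter, measured 30 min after ONE-Glo reagent at room temperature, was the read-out. Beforehand, 2,000 cells per well were exposed for 16 hr at 37 °C to 5-fluorouridine together with compound or vehicle.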
# DT40 TDP1 CPT – growth inhibition of DT40 Tdp1-/-;hTDP1 cells with camptothecin (screen for TDP1 inhibitors); chicken DT40 Tdp1-/-;hTDP1 cells + 20 nM CPT, ATP luminescence, 48 h; Potency, µM (top dose mostly 46.2 µM), without a hit: at the top dose activity change, negative = growth inhibition, usual class: inhibitors; 12% of 420,000 active; AID 686979; note: potency is the fitted concentration of half-maximal effect; nearly all actives have a fitted effect of over 55% in size
#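 Chicken DT40 Tdp1-/- cells complemented with human TDP1, 400 cells/well, exposed to compounds plus 20 nM camptothecin for at least 48 h at 37 C; viability read as ATP content by CellTiter-Glo luminescence.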
# IL-1B inflam inh – inhibitors of inflammasome signaling (IL-1 beta secretion); THP-1 LPS/ATP IL-1B secretion, AlphaLISA, 16 h; hits give low values; activity change, % at 57.5 µM; 4.7% of 360,000 active; AID 743279; in the data active = activity change below about -50%; inconclusive = mostly about -30% to -49%
#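 Secreted IL-1B measured by AlphaLISA bead assay after 16 h compound exposure of THP-1 cells; compounds (final up to 57.5 uM) added 1 h before LPS (250 ng/mL) and ATP (1.25 mM) stimulation; lower signal means less secretion.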
# ELG1 FLuc counter – luciferase inhibition in cell-free luciferin readout for ELG1 hits. cell-free firefly luciferase luminescence counter-screen, ViewLux. 3% of 350 active. Potency, µM (titrated, usually from 46.1 µM), for the others: top-dose activity change, negative = inhibition, hits mostly inhibitors. shares compounds with ELG1 DNA repair; note: potency is the fitted concentration of half-maximal effect
# ELG1 Luc conf – confirmation of human ELG1-dependent DNA repair inhibitors | HEK293T ELG1-luciferase levels, luminescence; cells co-treated with 5-fluorouridine | Potency, µM (top dose mostly 46.1 µM), without a hit: at the highest dose activity change, negative = inhibition, usual class: inhibitors | 68% of 670 active | shares compounds with ELG1 DNA repair | AID 624248; note: potency is the fitted concentration of half-maximal effect; nearly all actives have a fitted effect of over 55% in size
# ELG1 MMS Luc – MMS-stimulated human ELG1 repair inhibition, confirmed. shares compounds with ELG1 DNA repair. HEK293T luciferase-tagged ELG1 level, MMS stimulated. Potency, µM (top dose mostly 46.1 µM), for inactives: top-dose activity change, negative = inhibition, usual class: inhibitors. 53% of 670 active. AID 624249; note: potency is the fitted concentration of half-maximal effect; nearly all actives have a fitted effect of over 60% in size
# ELG1 5FU viab – confirmation of ELG1 repair inhibitors: viability with 5FU; AID 624250; shares compounds with ELG1 DNA repair; cell viability with 5-FU, ELG1-dependent repair; 670 tested, under 10 active; Potency, µM (titrated, usually from 46.1 µM), for the others: at the top dose activity change, negative = viability loss, usual class: cytotoxic;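 note: ELG1-luc HEK293T cells cotreated with 5-fluorouridine at 10 µM final; potency is the fitted concentration of half-maximal effect; viability measured 16 h after compound addition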
# ELG1 MMS viab – confirmation of ELG1 repair inhibitors: viability with MMS; AID 624251; shares compounds with ELG1 DNA repair; 33% of 670 active; Potency, µM (doses to about 46.1 µM), for inactives: at the top dose activity change, negative = viability loss, hits mostly cytotoxic; Cell viability with MMS, ELG1-dependent DNA repair;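 note: ELG1-luc HEK293T cells co-treated with 10 µM MMS; potency is the fitted concentration of half-maximal effect; viability read 16 h after compound addition; nearly all actives have a fitted effect of over 60% in size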
# ELG1 unstim viab – unstimulated viability counter-screen for ELG1 repair hits | shares compounds with ELG1 DNA repair | cell viability counter-screen, unstimulated, luminescence | Potency, µM (series often up to 45.9 µM), inactives show top-dose activity change, negative = loss of viability, most hits filed as cytotoxic | 8% of 900 active | AID 624252;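 note: potency is the fitted concentration of half-maximal effect; compound exposure lasted 16 hours before reading; nearly all actives have a fitted effect of over 55% in size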
# FLuc biochem – firefly luciferase inhibition counter-screen | Potency, µM (top dose mostly 57.5 µM), for the others: top-dose activity, negative = inhibition, most hits filed as inhibitors | purified firefly luciferase, luminescence counter-screen | 10% of 350 active | shares compounds with ELG1 DNA repair | AID 624253; note: potency is the fitted concentration of half-maximal effect
# * marks the source's active call; other numbers are inactive results; ? = inconclusive; · = not tested or not shown. Unless noted, calls come from the whole dose curve; as a rule, active = well fitted curve in the direction sought with a large enough effect; inconclusive = small, poorly fitted or top-dose-only effect, or another doubt; inactive = no such curve, though single readings can be large; an effect the other way counts as inactive or inconclusive. Unless noted, % is set by controls: 0 for no effect and ±100 for the full control effect.
SMILES,HT1080 IDH1KD tx,TDP1 cell noCPT,HT1080NT lethal,ELG1 DNA repair,DT40 TDP1 CPT,IL-1B inflam inh,ELG1 Luc conf,ELG1 MMS Luc,ELG1 5FU viab,ELG1 MMS viab,ELG1 unstim viab,others
O=C(Nc1cccc(F)c1)C1CCCN1C(=O)OCc1ccccc1 (stereo not drawn),0%,-3%,11%,?,-12%,15,·,·,·,·,·,
CC(Sc1nc(N2CCOCC2)c2c(c1C#N)CC(C)(C)OC2)C(=O)Nc1ccccc1 (stereo not drawn),-11%,-21%,4%,2.9µM*,-12%,15,1.8µM*,-11%,?,?,8%,ELG1 FLuc counter=17%;FLuc biochem=1%
O=C(NCc1ccc2c(c1)OCO2)c1cc(-c2ccccc2)nn1CC1CC(c2cccnc2)=NO1 (stereo not drawn),3%,-16%,4%,·,-22%,-1,·,·,·,·,·,
Nc1nc(NCc2ccco2)nc(Nc2ccc(F)cc2)c1[N+](=O)[O-],-4%,-27%,-2%,-4%,3%,7,·,·,·,·,·,
CCC(CO)Oc1cc(NCc2ccccc2O)c2ncn(C(C)C)c2c1 (stereo not drawn),-7%,18µM*,?,2.3µM*,15µM*,0,8.9µM*,4.4µM*,6%,4.4µM*,?,
CSCc1ccc(C(=O)NCC(c2cccs2)N2CCOCC2)cc1 (stereo not drawn),5%,?,3%,9%,-18%,-8,·,·,·,·,·,
O=C(CSc1nnc(-c2ccc(O)cc2)o1)Nc1ccccc1Br,-1%,-25%,10%,?,-13%,-25,·,·,·,·,-2%,
COc1ccc(C(=O)Nc2ccc3oc(-c4cccc(Cl)c4)cc(=O)c3c2O)cc1,?,?,-17%,2%,-28%,53,·,·,·,·,·,
CCc1cccc(NC(=O)Cn2cc(C=O)c3ccccc32)c1,16µM*,10µM*,?,3.7µM*,9.2µM*,18,?,2.5µM*,1%,2.8µM*,-18%,

# High-throughput results as filed in PubChem.
